Measured values: PubChem BioAssay AID977607 (Broad Institute, 2014)
In all, about 1,500 compounds went through this assay and about 460 (31%) were called active. Another 1% or so got no clear call; they are omitted.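 How the source made its calls: active means curve reaches 40% activation over neutral controls at an AC40 no higher than the top valid tested concentration; inconclusive means no clear call, values can overlap the other calls; inactive means signal moving opposite to the expected increase, and the rest.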 Not all results are given here. Potency and affinity values are given separately.

assay: GLuc-reported insulin release enhancers, glucose-stimulated beta cells – cell-based, INS-1E, Gaussia luciferase, luminescence, cherry-pick, set 2, dose response (AID 977607); details: INS-1E GLuc insulin secretion reporter, 2-3 h, hits give high values; at 35 µM, 100% = signal doubled over neutral wells unless noted;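 further: 0% = median of the plate neutral control wells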

Max activation, inactive:
COc1ccccc1C(OC(=O)c1cccs1)C(=O)NCC1CCCO1 (stereo not drawn) -15.4% [at 0.015 µM, 100% = signal doubled over neutral wells]
Cc1cccc(C2N=C(N)Nc3nc4ccccc4n32)c1 (stereo not drawn) -24% [at 0.005 µM, 100% = signal doubled over neutral wells]
O=C(Cc1c[nH]c2ccccc12)N[C@@H](Cc1c[nH]c2ccccc12)C(=O)O 39.3% [at 0.135 µM, 100% = signal doubled over neutral wells]
C=CCn1c(O)c(N=NC(=O)CNC(=O)c2ccco2)c2ccccc21 10.5%
O=c1[nH]nc(-c2cccs2)c2ccccc12 31.3%
O=C1NC(c2ccccc2)c2c(-c3ccccc3)n[nH]c21 (stereo not drawn) -9.3% [at 0.005 µM, 100% = signal doubled over neutral wells]
CCCc1cc(=O)n2[nH]c(C)c(-c3ccc(Cl)cc3)c2n1 24.5% [at 0.0016 µM, 100% = signal doubled over neutral wells]
O=C(Nc1ccccc1)Nc1nnc(-c2cccs2)s1 -23.9% [at 11 µM, 100% = signal doubled over neutral wells]
CCc1nnc(NC(=O)C(c2ccccc2)c2ccccc2)s1 -21.5%
O=S(=O)(Nc1ncnc2sc3c(c12)CCC3)c1cc(F)ccc1F 30.2% [at 0.135 µM, 100% = signal doubled over neutral wells]
NC(=O)c1ccc2nc(-c3ccccc3)c(-c3ccccc3)nc2c1 28.4%
O=C(O)CCCNC(=O)c1nn(Cc2ccccc2)c(=O)c2ccccc12 -18.7% [at 0.0016 µM, 100% = signal doubled over neutral wells]
CCOC(=O)Cn1c(=O)n(Cc2ccccc2)c(=O)c2cccnc21 -12.9% [at 0.0016 µM, 100% = signal doubled over neutral wells]
c1ccc(Oc2ccccc2-c2cc(NCCc3cccnc3)n3nccc3n2)cc1 -10.9% [at 0.046 µM, 100% = signal doubled over neutral wells]
O=C(Nc1nnc(-c2ccc(Cl)cc2)o1)NC1CCCCC1 -20.9%
O=C(CCCC(=O)c1ccccc1)NCc1ccccc1 35.8% [at 3.8 µM, 100% = signal doubled over neutral wells]
NCCCNC(=S)NCCCN(Cc1ccc(Cl)cc1)c1ccc(Br)cn1 -16.7% [at 0.005 µM, 100% = signal doubled over neutral wells]
Cc1cccc(-c2cc3nc4c(c(N5CCCC(O)C5)n3n2)CCC4)c1 (stereo not drawn) 36.7% [at 11 µM, 100% = signal doubled over neutral wells]
COc1ccc(C2=NOC(C(=O)NCc3ccccn3)C2)cc1OC (stereo not drawn) 31.6%
Cn1c(=O)c2[nH]c(SCc3ccccn3)nc2n(C)c1=S -21.4% [at 11 µM, 100% = signal doubled over neutral wells]
Fc1ccc(-c2csc3nnc(SCc4cccnc4)n23)cc1 18.4%
O=S1(=O)c2ccccc2OC(COCc2ccccc2)CN1C1CC1 (stereo not drawn) -28.4%
CCN(CC)C(=O)c1ccccc1NS(=O)(=O)c1ccc(C)cc1 -13.4% [at 0.0016 µM, 100% = signal doubled over neutral wells]
Cn1c(N)c(C(c2ccccc2)c2c(N)n(C)c(=O)n(C)c2=O)c(=O)n(C)c1=O 17.9% [at 0.005 µM, 100% = signal doubled over neutral wells]
CC(C)c1ccc(NC2CCCN(C(=O)c3cccnc3)C2)cc1 (stereo not drawn) -13.8% [at 0.42 µM, 100% = signal doubled over neutral wells]
CCOC(=O)c1nc(-c2ccccc2)oc1N(C)C -16.2% [at 1.2 µM, 100% = signal doubled over neutral wells]
CCCc1nc(N)sc1C(=O)OCC -11.4% [at 1.2 µM, 100% = signal doubled over neutral wells]
Nc1nc(SCc2nc3scc(-c4ccccc4)c3c(=O)[nH]2)n[nH]1 50.6%
CC1CCc2nc(N)c(C#N)c(-c3ccncc3)c2C1 (stereo not drawn) 21.5%
N#Cc1c(-c2ccco2)cc(C2CC2)nc1N 25.6%
O=c1cc(-c2cccc(Br)c2)nc(-c2ccccc2F)o1 -17.1% [at 11 µM, 100% = signal doubled over neutral wells]
Cc1nc(N)c(C#N)c(-c2cccnc2)c1-c1ccccc1 45.7% [at 11 µM, 100% = signal doubled over neutral wells]
Cc1cc(C)n2ncc(-c3cccc(Br)c3)c2n1 -17% [at 0.0016 µM, 100% = signal doubled over neutral wells]
Cc1ccc(C(=O)n2nc(-c3cccnc3)nc2N)cc1 23.7%
Cc1cccc(C)c1OCCCn1ccnc1 41% [at 0.046 µM, 100% = signal doubled over neutral wells]
O=C(CC1SC2=NCCN2C1=O)Nc1ccc(Br)cc1 (stereo not drawn) -22.5% [at 0.42 µM, 100% = signal doubled over neutral wells]
Cc1ccc(NC(=O)CN(C(=O)N2CCN(C)CC2)S(=O)(=O)c2ccc(C)cc2)cc1 -21.9% [at 1.2 µM, 100% = signal doubled over neutral wells]
Cc1cc(S(=O)(=O)Nc2nc(CN3CCOCC3)nc3sc4c(c23)CCC4)ccc1F -12.9% [at 0.135 µM, 100% = signal doubled over neutral wells]
